Source: PubChem BioAssay (NCATS)
Results filed as inconclusive are left out. Active and inactive are the calls of the source. Calls follow the shape of the dose curve; as a rule, active = well fitted inhibition curve with a large enough effect; inconclusive = small, poorly fitted or top-dose-only effect; inactive = flat fitted curve, though single readings scatter.

Key:
Assay in all cases: qHTS profiling for inhibitors of Plasmodium falciparum proliferation (AID 504749); also: nearly all actives have a fitted effect of over 60% in size
Details in all cases: P. falciparum in erythrocytes, SYBR Green DNA, 72 h; series mostly up to 28.7 µM
[1] = test system: GB4
How it was run: (§1)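 Quantitative HTS: compounds pinned into medium, infected erythrocytes added (0.3% parasitemia, 2.5% hematocrit), 72 h culture at 37 C under 5% CO2. Saponin/Triton lysis with SYBR Green I, overnight RT, then fluorescence read.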

[2] = test system: HB3
How it was run: as §1

[3] = test system: ICS
How it was run: as §1

[4] = test system: JCK
How it was run: as §1

[5] = test system: N140
How it was run: as §1

[6] = test system: P93_24
How it was run: as §1

[7] = test system: P94_40
How it was run: as §1

[8] = test system: PAD
How it was run: as §1

[9] = test system: PC15
How it was run: as §1

[10] = test system: PC26
How it was run: as §1

[11] = test system: PC49
How it was run: as §1

[12] = test system: SC27B
How it was run: as §1

[13] = test system: TAB109
How it was run: as §1

[14] = test system: TAB113
How it was run: as §1

[15] = test system: TAB165
How it was run: as §1

[16] = test system: W2
How it was run: as §1

Measured: Potency
Potency is read from the fitted curve at half-maximal effect.

CC(C)(CO)[C@@H](O)C(=O)NCCCO
inactive: all assays above

C[C@H]1[C@H](NC(=O)/C(=N/OC(C)(C)C(=O)O)c2csc(N)n2)C(=O)N1S(=O)(=O)O (stereo in doubt)
inactive: all assays above

COc1cc(C(=S)N2CCOCC2)cc(OC)c1OC
not listed: [15]
inactive: all other assays above

Cc1ccnc(NS(=O)(=O)c2ccc(N)cc2)n1
inactive: all assays above

O=C(OCCOCCO)c1ccccc1Nc1cccc(C(F)(F)F)c1
inactive: all assays above

CCCn1c(=O)[nH]c(=O)c2[nH]cnc21
inactive: all assays above

CNCCC(Oc1ccccc1C)c1ccccc1 (stereo unspecified)
inactive: [1] | [2] | [4] | [7] | [8] | [12] | [13] | [14]
active: [16] 3.79 µM

CCCCCCCCCCCCCCCCOP(=O)([O-])OCC[N+](C)(C)C
not listed: [1] | [2] | [16]
inactive: all other assays above

CC(O)C(=O)O (stereo unspecified)
inactive: all assays above

CCN1CCN(c2cc3c(cc2F)c(=O)c(C(=O)O)cn3C2CC2)CC1
not listed: [3] | [16]
inactive: all other assays above

C#C[C@]1(OC(C)=O)CC[C@H]2[C@@H]3CCC4=C[C@@H](OC(C)=O)CC[C@@H]4[C@H]3CC[C@@]21C
inactive: all assays above

CCN(CC)C(=O)N1CCN(C)CC1
inactive: all assays above

C[C@]12CC[C@@H]3c4ccc(O)cc4CC[C@H]3[C@@H]1CC[C@@H]2O
inactive: all assays above

Nc1ccc(/C=C/c2ccc(N)cc2S(=O)(=O)O)c(S(=O)(=O)O)c1
not listed: [14]
inactive: all other assays above

CCOC(=O)n1ccn(C)c1=S
inactive: all assays above

O=C1OC(c2ccc(O)cc2)(c2ccc(O)cc2)c2ccccc21
not listed: [5] | [6]
inactive: all other assays above

CCN1CCC[C@H]1CNC(=O)c1c(OC)ccc(Br)c1OC
not listed: [1] | [16]
inactive: all other assays above

CCOC(=O)/C=C(C)/C=C/C=C(C)/C=C/c1c(C)cc(OC)c(C)c1C
active: [7] 8.91 µM | [14] 3.55 µM
inactive: [1] | [4] | [9] | [11]

CN1C(CCl)Nc2cc(Cl)c(S(N)(=O)=O)cc2S1(=O)=O (stereo unspecified)
inactive: all assays above

CC(=O)Oc1ccc(C(=C2CCCCC2)c2ccc(OC(C)=O)cc2)cc1
inactive: all assays above

CC(C)NC[C@@H](O)COc1cccc2ccccc12
active: [1] 12 µM | [3] 7.08 µM | [5] 12.6 µM | [7] 12.6 µM | [9] 8.91 µM | [13] 12.6 µM | [15] 7.94 µM | [16] 1.69 µM

NCCCC[C@H](N[C@@H](CCc1ccccc1)C(=O)O)C(=O)N1CCC[C@H]1C(=O)O
inactive: all assays above

CCCCC1=NC2(CCCC2)C(=O)N1Cc1ccc(-c2ccccc2-c2nn[nH]n2)cc1
not listed: [1] | [3] | [10] | [12] | [15] | [16]
inactive: all other assays above
